Measured values reported in PubChem BioAssay.
“And” between values parts separate entries of the source, which are not always exact repeats. Equal values may be shown once. The source made the active and inactive calls.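 Rule for the calls, unless noted: active = compounds whose cell count with miR-34 switched on is under 0.7 times the count with it off; inactive = the rest.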

Assays:
[1] = P. berghei load reduction in hepatocytes – cell-based, HepG2, luciferase luminescence, HepG2 viability, primary screen (AID 624349; in the data active = parasite load remaining mostly below about 12%, no sharp cut-off; inactive = mostly above about 10%;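 note: 100% = mean of DMSO negative control wells on the same plate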); conditions: P. berghei liver stage in HepG2, luciferase luminescence, concentration not given here; parasite load remaining: stronger effect = lower value; viability: measured here: HepG2 viability without parasites
[2] = Wnt pathway potentiators raising nuclear beta-catenin – imaging, WNT3A-conditioned medium, mouse C2C12, NPC library, primary screen (AID 1117326; in the data active = nuclear beta-catenin stimulation mostly above about 4.2%, no sharp cut-off; inactive = mostly below about 10%; note: reference of the scale not given here); conditions: stronger effect = higher value
[3] = stimulators of insulin release from INS-1E, primary screen, cell-based, 5 mM glucose, NPC library (AID 1117329;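 active = compound raises insulin release from rat beta cells at 5 mM glucose, no numeric limit stated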; note: reference of the scale not given here); conditions: rat INS-1E insulin secretion, at 10 µM, stronger effect = higher value
[4] = growth inhibition of GSK3B-pretreated HCT116 cells – cell-based, CellTiter-Glo, 0.2 to 20 µM (AID 1117336;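 active = compounds lowering colon cancer cell viability after pretreatment blocking the GSK3B kinase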); conditions: HCT116 viability after GSK3B inhibitor, at 20 µM, stronger effect = higher value
[5] = inhibition of endothelial tube formation, primary screen, imaging, VEGF stimulated, CD31 staining, tube area, NPC library (AID 1117340;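 active = compound that reduces growth-factor-driven endothelial tube area in a mixed cell culture, no cutoff stated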); conditions: VEGF-stimulated ADSC/ECFC co-culture, at 10 µM, stronger effect = higher value
[6] = GLP1 release stimulators, primary, NCI-H716, NPC library (AID 1117341;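 active = compound raises GLP1 secretion from the human gut endocrine cells, with no numeric limit stated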; note: reference of the scale not given here); conditions: NCI-H716 cells, at 10 µM, stronger effect = higher value
[7] = HCT116 colon cancer cell growth inhibition, primary screen, CellTiter-Glo luminescence, NPC library (AID 1117342;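 active = compounds that lower survival of HCT116 colon cancer cells in the luminescence readout, no numeric limit stated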); conditions: at 20 µM (top of the series)
[8] = reduced SW480 viability measured with CellTiter-Glo, NPC library, primary (AID 1117343;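 active = compounds that lower viability of the colon cancer cells in the luminescence readout, with no numeric limit stated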); conditions: CellTiter-Glo luminescence; at 20 µM (top of the series) unless noted
[9] = NPC library primary testing for decreased DLD-1 cell viability via CellTiter-Glo (AID 1117346;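 active = compounds that lower survival of DLD-1 colon cancer cells in the luminescence readout, no cutoff given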); conditions: DLD-1 viability, CellTiter-Glo luminescence; at 20 µM (top of the series)
[10] = viability loss with induced miR-34 in A549 – imaging, A549 dox-inducible miR-34, nuclei and caspase counts, primary screen (AID 1347080); conditions: A549 miR-34 inducible, Hoechst nuclei count, 48 h
[11] = blockers of cellular phospholipid synthesis – cell-based, LOPAC library, screen 4, primary screen (AID 1347384; call rule not given here); conditions: animal cells, phospholipid biosynthesis inhibition screen; at 10 µM
[12] = MELAS cybrid and Rieske KO viability enhancers – cell-based, MELAS cybrids, Rieske KO mouse fibroblasts, CellTiter-Glo, primary screen (AID 1508586;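 active = mean z-score across replicates of 1.96 or higher in either the MELAS or the Rieske mutant cell line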;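 note: z relative to plate mean and SD of compound and empty wells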); conditions: low glucose
[13] = galactose survival enhancers in mitochondrial complex I cybrids – cell-based, galactose medium, ATP luminescence, primary screen (AID 1645843;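 active = z-score of at least 1.8 in each of two replicates, scored against plate mean and spread of sample wells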;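 note: positive z means more ATP and so rescue of galactose-driven cybrid death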); conditions: complex I mutant cybrid cells, 72 h, stronger effect = higher value
[14] = stronger effect = lower value, cell number ratio, induced over uninduced
[15] = measured here: relative caspase fold change +Dox/-Dox
[16] = measured here: total cells with miR-34 induction, stronger effect = lower value
[17] = measured here: total cells without miR-34 induction
[18] = MELAS cybrid survival, CellTiter-Glo 48 h, stronger effect = higher value
[19] = Rieske KO mouse fibroblast survival, CellTiter-Glo 72 h

SMILES: CCCCc1ncc(/C=C(\Cc2cccs2)C(=O)O)n1Cc1ccc(C(=O)O)cc1
- parasite load remaining [1]: 50.8% (inactive)
- viability [1]: 110%
- nuclear beta-catenin stimulation ([2]; at 10 µM): 0.4% (inactive)
- nuclear beta-catenin stimulation ([2]; stimulation, at 2 µM): 12.2%
- insulin secretion stimulation [3]: 2.05% (inactive)
- viability decrease [4]: 9.7% (inactive)
- tube area decrease [5]: -11.7% (inactive)
- GLP1 secretion stimulation [6]: -2.1% (inactive)
- inhibition of viability [7]: 0% (inactive)
- viability decrease (inhibition) [8]: -13.7% (inactive)
- viability decrease (inhibition) [9]: -4.6% (inactive)
- fold change [10, 14]: 1.04 (inactive) and 0.815 (inactive)
- fold change [10, 15]: 0.751 and 0.591
- cell count [10, 16]: 10200 and 8890
- cell count [10, 17]: 9790 and 10900
- outcome [11]: inactive
- z-score [12, 18]: 0.334 (inactive)
- z-score [12, 19]: -0.876
- z-score [13]: 0.525 (inactive) and 0.34 (inactive)

SMILES: CCCCCCCCCCCCCCC[C@H](O)[C@@H](N)CO
- nuclear beta-catenin stimulation ([2]; at 10 µM): 43.1% (active)
- nuclear beta-catenin stimulation ([2]; stimulation, at 2 µM): 1.5%
- insulin secretion stimulation [3]: 1% (inactive)
- viability decrease [4]: 72.1% (active)
- tube area decrease [5]: 17.5% (inactive)
- GLP1 secretion stimulation [6]: 7.7% (inactive)
- inhibition of viability [7]: 69.8% (active)
- viability decrease (inhibition) [8]: 143% (active)
- viability decrease (inhibition) [9]: 104% (active)
- fold change [10, 14]: 0.915 (inactive)
- fold change [10, 15]: 1.42
- cell count [10, 16]: 5120
- cell count [10, 17]: 5600

SMILES: OCCN1CCN(CC/C=C2/c3ccccc3Sc3ccc(C(F)(F)F)cc32)CC1
- parasite load remaining [1]: 69.9% (inactive)
- viability [1]: 81%
- nuclear beta-catenin stimulation ([2]; at 10 µM): -1.3% (inactive)
- nuclear beta-catenin stimulation ([2]; stimulation, at 2 µM): 14.5%
- insulin secretion stimulation [3]: 10.7% (inactive)
- viability decrease [4]: 120% (active)
- tube area decrease [5]: 88.3% (active)
- GLP1 secretion stimulation [6]: 69.1% (active)
- inhibition of viability [7]: 126% (active)
- viability decrease (inhibition) [8]: 167% (active)
- viability decrease (inhibition) [9]: 102% (active)
- fold change [10, 14]: 1.1 (inactive)
- fold change [10, 15]: 1.38
- cell count [10, 16]: 6940
- cell count [10, 17]: 6310
- outcome [11]: inactive
- z-score [13]: -1.04 (inactive)

SMILES: CC(=O)[C@@]1(O)CC[C@H]2[C@@H]3CCC4=CC(=O)CC[C@]4(C)[C@H]3CC[C@@]21C
- parasite load remaining [1]: 0.96% (inactive)
- viability [1]: 66%
- nuclear beta-catenin stimulation ([2]; at 10 µM): 1.2% (inactive)
- nuclear beta-catenin stimulation ([2]; stimulation, at 2 µM): 2.3%
- insulin secretion stimulation [3]: 0.95% (inactive)
- viability decrease [4]: 14.3% (inactive)
- tube area decrease [5]: -5.3% (inactive)
- GLP1 secretion stimulation [6]: 2% (inactive)
- inhibition of viability [7]: 20.1% (inactive)
- viability decrease (inhibition) [8]: 10.2% (inactive)
- viability decrease (inhibition) [9]: -4.1% (inactive)
- fold change [10, 14]: 0.967 (inactive) and 0.853 (inactive)
- fold change [10, 15]: 1.72 and 1.68
- cell count [10, 16]: 8400 and 8890
- cell count [10, 17]: 8690 and 10400
- outcome [11]: inactive
- z-score [12, 18]: -0.428 (inactive)
- z-score [12, 19]: 0.151
- z-score [13]: -0.055 (inactive) and -1.24 (inactive)

SMILES: COC(=O)C1=C(C)NC(C)=C(C(=O)OC(C)(C)CN(C)CCC(c2ccccc2)c2ccccc2)C1c1cccc([N+](=O)[O-])c1 (stereo not given)
- nuclear beta-catenin stimulation ([2]; at 10 µM): 22.4% (inactive)
- nuclear beta-catenin stimulation ([2]; stimulation, at 2 µM): -0.9%
- insulin secretion stimulation [3]: 1.3% (inactive)
- viability decrease [4]: 93.2% (active)
- tube area decrease [5]: 90.2% (active)
- GLP1 secretion stimulation [6]: -3.7% (inactive)
- inhibition of viability [7]: 94% (active)
- viability decrease (inhibition) [8]: 127% (active)
- viability decrease (inhibition) [9]: 92.5% (active)
- fold change [10, 14]: 1.26 (inactive) and 0.934 (inactive)
- fold change [10, 15]: 1.89 and 0.993
- cell count [10, 16]: 1980 and 4820
- cell count [10, 17]: 1570 and 5160
- outcome [11]: active
- z-score [12, 18]: -0.809 (inactive)
- z-score [12, 19]: -0.0835
- z-score [13]: -1.52 (inactive) and -2.66 (inactive)
